The experiment addresses T1, Rbm38-FF (Mus musculus, UniProt Q62176 1-237).
T1 sequence: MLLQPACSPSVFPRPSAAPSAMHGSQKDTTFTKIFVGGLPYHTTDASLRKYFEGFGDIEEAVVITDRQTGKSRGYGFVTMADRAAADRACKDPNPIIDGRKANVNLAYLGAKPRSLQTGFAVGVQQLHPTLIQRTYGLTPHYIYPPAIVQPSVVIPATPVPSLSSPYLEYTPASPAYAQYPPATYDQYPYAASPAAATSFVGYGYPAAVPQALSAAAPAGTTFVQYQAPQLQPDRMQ
Kind of experiment: SELEX-Seq; 16 mM HEPES pH 7.9, 150 mM KCl, 2 mM MgCl2, 60 uM EDTA, 1 mM DTT, 6% glycerol, 0.01 ug/uL heparin, 0.15 mM PMSF, 0.2 U/uL SUPERase-In, room temperature, 30 min; high values mean tight binding. Conditions: protein: recombinant; tags: C-terminal 2xFLAG with TEV remnant (SBP removed by TEV cleavage); ssRNA.
On to CGGUGUG, for which the binding signal is 0.00653 fraction of reads.
GGUGUGU: the binding signal is 0.0109 fraction of reads.
Under UGUGUUU stands 0.00792 fraction of reads; under GUGGUGU, 0.00782 fraction of reads.
Under GUGUGGU stands 0.00929 fraction of reads.
On to GUGUUUG, for which the binding signal is 0.00702 fraction of reads.
For UUUGUGU the value was 0.00629 fraction of reads; for GGGUGUG, 0.0067 fraction of reads; for GCGUGUG, 0.00853 fraction of reads.
Under UGUGUUG stands 0.00826 fraction of reads; under GUUUGUG, 0.00579 fraction of reads; under GGCGUGU, 0.00692 fraction of reads.
For GGUGUGG the value was 0.00694 fraction of reads; for UUGUGUU, 0.00601 fraction of reads; for GUGCGUG, 0.0063 fraction of reads.
For the sequence UGUGUGG, the binding signal was 0.00894 fraction of reads.
Under GUGUGUG stands 0.016 fraction of reads; under GUGUUGU, 0.00863 fraction of reads.
For GUGUGUA the value was 0.00612 fraction of reads; for GUGUGUU, 0.0136 fraction of reads.
Under AGUGUGU stands 0.0103 fraction of reads; under UGCGUGU, 0.00637 fraction of reads; under GUUGUGU, 0.00961 fraction of reads.
UUGUGUG: the binding signal was 0.00989 fraction of reads.
As to CGUGUGU, the binding signal was 0.01 fraction of reads.
GUGUGUC: the binding signal is 0.00739 fraction of reads.
Under UGUGUGC stands 0.00732 fraction of reads; under GUGUGCG, 0.00564 fraction of reads.
For GAGUGUG the value was 0.00663 fraction of reads.
Under UGUUGUG stands 0.00859 fraction of reads; under AUGUGUG, 0.00771 fraction of reads; under UGUGGUG, 0.00628 fraction of reads.
In the case of GUGUGGG, the binding signal is 0.00755 fraction of reads.
For UGGUGUG the value was 0.00917 fraction of reads; for UGUGUGU, 0.0159 fraction of reads.
For CAGUGUG the value was 0.00615 fraction of reads.

Source of the values: article PMC3820963, “The RNA Binding Protein RBM38 (RNPC1) Regulates Splicing during Late Erythroid Differentiation”.
